Compounds with a hit are over-represented: about 0.86% of the library has one in this group of screens.
GLS inhibitor: blocks human kidney-isoform glutaminase activity | O94925 | GLS enzymatic activity, qHTS titration | Potency, µM (highest dose often 45.5 µM), for the others: top-dose activity change, negative = inhibition, hits mostly inhibitors | actives 0.21% (n = 410,000)
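Two-point fluorescence kinetic (t0, 30 min RT) for hKGA; glutamate detected via glutamate oxidase–HRP–Amplex Red. Substrate: 1 mM L-glutamine solution; buffer 45 mM KH2PO4, pH 8.2.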
Tb PGK inh: T. brucei PGK inhibition. P07378. PGK/GAPDH coupled, Kinase-Glo luminescence, 60 min. actives 0.043% (n = 380,000). AID 602233. Potency, µM (top dose mostly 57.5 µM), without a hit: top-dose activity change, negative = inhibition, most hits filed as inhibitors; note: nearly all actives have a fitted effect of over 60% in size
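Recombinant glycosomal PGK reaction used 1,3-bisphosphoglycerate generated in-well by GAPDH (100nM final) in 100mM TEA pH 7.6, 5mM MgCl2, 0.01% Tween-20. After 60 minutes at room temperature, ATP was read by Kinase-Glo Plus luminescence end-point.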
FEN1 inhibitor: blocks human flap endonuclease 1; P39748; Recombinant FEN1 flap cleavage, fluorescence, 15 min; Potency, µM (titrated, usually from 114 µM), without a hit: at the highest dose activity change, negative = inhibition, hits mostly inhibitors; actives 0.35% (n = 390,000); note: nearly all actives have a fitted effect of over 65% in size
Target sequence (P39748 whole entry, looked up): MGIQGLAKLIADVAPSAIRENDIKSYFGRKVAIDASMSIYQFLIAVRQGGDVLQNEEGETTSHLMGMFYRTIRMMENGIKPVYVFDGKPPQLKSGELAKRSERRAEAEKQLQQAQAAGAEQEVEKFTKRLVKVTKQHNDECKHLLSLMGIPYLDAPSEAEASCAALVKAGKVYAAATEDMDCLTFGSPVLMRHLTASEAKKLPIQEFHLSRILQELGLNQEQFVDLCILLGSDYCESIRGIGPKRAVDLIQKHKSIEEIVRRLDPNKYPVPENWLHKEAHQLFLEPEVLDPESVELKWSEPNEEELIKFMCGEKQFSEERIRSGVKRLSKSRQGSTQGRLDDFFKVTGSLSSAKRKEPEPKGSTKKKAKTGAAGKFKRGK
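Read-out was taken twice, immediately and after 15 min, following addition of 50 nM substrate to 10 nM FEN1 that had sat with test compound for 15 min at room temperature. Curves came from a four-parameter Hill model.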
RECQ1 inh: blocks DNA unwinding by human RECQ1 | Potency, µM (doses to about 57.3 µM), for the others: top-dose activity, negative = inhibition, actives largely listed as inhibitors | AID 2549 | actives 0.54% (n = 240,000) | RECQ1 DNA unwinding, red fluorescence kinetic read | P46063;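 note: plate controls were vehicle for no effect and no enzyme for full effect; nearly all actives have a fitted effect of over 30% in size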
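50 nM RECQ1T1 preincubated 15 min with compound in Tris pH 8.0 buffer with MgCl2, DTT, Tween-20 and 2.5 ug/ml poly(dI-dC); started with 200 nM TAMRA/BHQ-2 forked duplex and 2 mM ATP. Unwinding read as fluorescence (525/598 nm), two reads 2 h apart.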
APEX1 inh: blocks human APE1 abasic DNA cleavage; P27695; recombinant APE1, TAMRA/BHQ-2 abasic DNA cleavage fluorescence; Potency, µM (series often up to 65.8 µM), for the others: at the top dose activity change, negative = inhibition, hits mostly inhibitors; actives 0.35% (n = 350,000); AID 2517;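 note: plate controls were vehicle for no effect and reference inhibitor for full effect; nearly all actives have a fitted effect of over 55% in size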
Target sequence (P27695 whole entry, looked up): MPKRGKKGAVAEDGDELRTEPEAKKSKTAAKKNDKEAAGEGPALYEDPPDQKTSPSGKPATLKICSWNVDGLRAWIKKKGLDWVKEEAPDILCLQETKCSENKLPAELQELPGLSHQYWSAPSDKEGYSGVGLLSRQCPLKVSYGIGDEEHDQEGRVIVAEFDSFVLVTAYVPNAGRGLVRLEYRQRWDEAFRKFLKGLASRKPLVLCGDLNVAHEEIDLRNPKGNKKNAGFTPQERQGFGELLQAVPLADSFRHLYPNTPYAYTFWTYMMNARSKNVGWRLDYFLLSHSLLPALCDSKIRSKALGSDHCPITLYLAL
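APE1 at 0.75 nM final was preincubated with compound 15 min at room temperature, then 50 nM double-stranded THF abasic-site substrate (5'-TAMRA/3'-BHQ-2) was added. Fluorescence (ex 525/em 598 nm) was read kinetically; third-minus-first read gave activity.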
BLM helicase inh: inhibitors of human Bloom syndrome helicase BLM | P54132 | recombinant BLM DNA unwinding, fluorescence dequenching | Potency, µM (titrated, usually from 56.1 µM), without a hit: at the top dose activity change, negative = inhibition, actives largely listed as inhibitors | actives 0.2% (n = 350,000);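 note: plate controls were vehicle for no effect and no enzyme for full effect; nearly all actives have a fitted effect of over 35% in size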
* hit, by the source's call; i = inactive; ? = inconclusive; . = no result shown; ! = not confirmed by another sample; [ ] = another dose, or the depositor's remark. Calls come from the whole dose curve; as a rule, active = well fitted curve in the direction sought with a large enough effect; inconclusive = small, poorly fitted or top-dose-only effect, or another doubt; inactive = no such curve, though single readings can be large; an effect the other way counts as inactive or inconclusive. Unless noted, % is set by controls: 0 for no effect and ±100 for the full control effect; potency is the fitted concentration of half-maximal effect.

SMILES	GLS inhibitor	Tb PGK inh	FEN1 inhibitor	RECQ1 inh	APEX1 inh	BLM helicase inh
O=C(Cc1ccccc1I)Nc1ccccc1	.	.	.	i	11%	7%
CC1(C)S[C@@H]2[C@H](NC(=O)Cc3ccccc3)C(=O)N2[C@@H]1C(=O)O	13µM*	.	.	.	.	6%
Cc1ccc(O)c(N=Nc2ccccc2)n1	18%	16µM*	-5%	-2%	1%	-2%
COc1ccc(NCc2cccn2-c2nnc(N3CCCCC3)s2)cc1OC	18%	4%	-18%	.	.	-5%
Cn1c(=O)c2[nH]c(-c3ccccc3Cl)c(O)c2n(C)c1=O	22µM*	-4%	-4%	4%	0%	-8%
Cc1cccc(N2CCN(C(=O)NCc3noc4ccccc34)CC2)c1C	6%	0%	89µM*	.	.	-8%
O=C(CN1CCN(c2ccc(O)cc2)CC1)Nc1cc(S(=O)(=O)N2CCCCC2)ccc1Cl	-10%	i	-15%	-9%	-11%	-8%
COC(=O)C(Cc1c[nH]c2ccccc12)NC(=O)c1cc(-c2ccc(OC)c(OC)c2)oc1C (stereo unspecified)	6%	2%	79µM*	-7%	-11%	-3%
CC(C)(C)N[S+](=O)([O-])c1cccc(-c2nnc(SCc3ccc(C(=O)O)cc3)n2-c2ccc(F)cc2)c1	.	.	.	.	26%	.
N#Cc1c(-c2cccc(Cl)c2)no[n+]1[O-]	.	.	.	.	-7%	.
COc1ccc(C2C3=C(CC(C)(C)CC3=O)Nc3c2c(=O)n(C)c(=O)n3C)cc1OC (stereo unspecified)	13µM*	0%	8%	-2%	-2%	0%
CCOc1ccc(C=NNc2ccc(S(=O)(=O)Nc3ccccc3C(=O)O)cc2[N+](=O)[O-])cc1OC	-14%	?	79µM*	.	17µM*	.
Cc1ccc(S(=O)(=O)OCC(=O)Nc2ccc(C(=O)O)c(O)c2)cc1	-9%	?	28µM*	.	.	.
CC(C1CC2CCC1C2)n1c(-c2ccco2)n[nH]c1=S (stereo unspecified)	11µM*	7%	2%	-1%	-2%	-4%
CCCC(=O)NC(c1ccco1)c1cc(Cl)c2cccnc2c1O (stereo unspecified)	-13%	0%	?	4%	-2%	-5%
O=S(=O)(Nc1ccccc1)c1cccc2nsnc12	3%	-10%	10%	.	7.5µM*	-12%
CC(=O)C1=C(O)C(=O)N(Cc2ccccc2)C1c1ccc(N(C)C)cc1 (stereo unspecified)	32%	-2%	18µM*	.	-4%	0%
COc1ccc(CC(=O)NCC(c2cccs2)S(=O)(=O)c2ccc(Cl)cc2)cc1 (stereo unspecified)	?	3.2µM*	-21%	.	.	-2%
COc1cccc(C2Nc3c(F)cc(Br)cc3C3C=CCC32)c1OC (stereo unspecified)	-2%	9%	-2%	-1%	-1%	-3%
O=c1c2ccc(F)cc2sn1-c1ccccc1	7.1µM*	-8%	.	.	.	.
CC1=CC(C)(C)NC(=S)N1c1cccc2cc(S(=O)(=O)O)ccc12	11µM*	-7%	?	-9%	?	-10%
Nc1ccccc1C(=O)/C=C/c1ccccc1	.	.	.	5%	3%	0%
CC(=O)N(/C=C1\SC(=S)N(c2ccccc2)C1=O)c1ccccc1	4%	4%	0%	32µM*	-10%	-7%
O=[N+]([O-])c1cc(CN2CCCC2)c2cccnc2c1O	30%	-2%	40µM*	?	3.5µM*	?
O=C(Nc1ccc(F)c(F)c1)c1cnn2c1NC(=C1CC1)C=C2C(F)F	.	.	-9%	.	.	.
SMILES	GLS inhibitor	Tb PGK inh	FEN1 inhibitor	RECQ1 inh	APEX1 inh	BLM helicase inh
O=C(C[n+]1csc2ccccc21)c1ccc(O)c(O)c1	.	.	50µM*	.	.	.
CCc1noc(C)c1C(=O)OC(C)C(=O)c1c(C)[nH]c2ccccc12 (stereo unspecified)	-1%	-1%	-18%	.	11%	.
O=C1c2c(O)cccc2[C@H]([C@@H]2O[C@H](CO)[C@@H](O)[C@H](O)[C@H]2O)c2cc(CO)cc(O)c21	.	.	.	.	-3%	.
O=C(O)c1cccc(Cn2c(Cl)c(/C=N/Nc3ccccc3)sc2=O)c1	?	3%	-6%	32µM*	18%	?
Cc1ccc2oc(-c3cc(NC(=O)c4ccco4)ccc3Cl)nc2c1	6%	-1%	79µM*	.	.	-1%
Cc1ccccc1/C=C1\Oc2ccccc2C1=O	2%	-5%	-21%	.	-13%	.
CC(=O)N1CC2(CC2)CC1c1ccccc1 (stereo unspecified)	.	.	.	-10%	-4%	-1%
C[C@]12CC[C@@H]3c4ccc(O)cc4CC[C@H]3[C@@H]1CCC2OC(=O)CCC1CCCC1 (stereo partly specified)	-13%	.	.	.	.	-4%
CCC(=O)N1c2ccccc2CC1C(=O)NCCc1ccccc1OC (stereo unspecified)	1%	2%	1%	.	.	4%
Cc1ccc2[nH]c(O)c(N=NC(=O)c3ccc(NS(=O)(=O)c4cccs4)cc3)c2c1	-1%	-4%	?	-3%	-1%	-22%
CCc1nc2ccc(C(=O)N3CCN(c4cccc(C)c4C)CC3)cc2nc1CC	6.3µM*!	8%	1%	.	62%	-11%
C#CCOCCOCCOCCNc1nc(N2CCN(C(=O)CCCCCCCCCCNC(=O)[C@@H](CCSC)n3cc(CCO)nn3)CC2)nc(N2CCN(C(=O)CCCCCCCCCCNC(=O)[C@H]([C@@H](C)CC)n3cc(CCCCN=C(N)N)nn3)CC2)n1	-12%	7%	22µM*	.	?	.
CCc1nnc(NC(=O)c2sc3nc4c(cc3c2N)CCCCC4)s1	-3%	i	3%	-4%	-5%	-6%
CCC(=O)N(CCC(c1ccccc1)c1ccco1)Cc1cccs1 (stereo unspecified)	-13%	-10%	16%	-19%	-1%	-7%
CSc1ccc(/C=C2\C=C(C(O)c3ccc(SC)cc3)c3ccccc32)cc1 (stereo unspecified)	.	.	-28%	.	.	.
CC1CC(C(F)(F)C(F)(F)F)n2nc(C(=O)O)cc2N1 (stereo unspecified)	16µM*	-15%	-1%	i	-3%	-9%
Nc1c(/C=C2/C=CC(=O)C(O)=C2)c(=O)nc2sc(CC(=O)N3CCOCC3)nn12	3%	?	25µM*	.	.	.

High-throughput results (PubChem BioAssay)
